# Like-named read-outs stand apart in the source and are kept apart here.
# What was measured:
# BMPR1A = details: concentration: 1 μM, replicates: in singlicate; n = 1
# BMPR1B = details: concentration: 1 μM, replicates: in singlicate; n = 1
# BMPR2 = details: concentration: 1 μM, replicates: in singlicate; n = 1
# BMX = details: concentration: 1 μM, replicates: in singlicate; n = 1
# BRAF = details: concentration: 1 μM, replicates: in singlicate; n = 1
# BRK = system: T1, BRK; details: concentration: 1 μM, replicates: in singlicate; n = 1
# T1 construct: gene PTK6
# BRSK1 = details: concentration: 1 μM, replicates: in singlicate; n = 1
# BRSK2 = details: concentration: 1 μM, replicates: in singlicate; n = 1
# BTK = details: n = 1
# BUB1 = details: concentration: 1 μM, replicates: in singlicate; n = 1
# CAMK1B = details: concentration: 1 μM, replicates: in singlicate; n = 1
# CAMK1D = details: concentration: 1 μM, replicates: in singlicate; n = 1
# CAMK1G = details: concentration: 1 μM, replicates: in singlicate; n = 1
# CAMK1 = details: concentration: 1 μM, replicates: in singlicate; n = 1
# CAMK2A = details: concentration: 1 μM, replicates: in singlicate; n = 1
# CAMK2B = details: concentration: 1 μM, replicates: in singlicate; n = 1
# CAMK2D = details: concentration: 1 μM, replicates: in singlicate; n = 1
# CAMK2G = details: concentration: 1 μM, replicates: in singlicate; n = 1
# CAMK4 = details: concentration: 1 μM, replicates: in singlicate; n = 1
# CAMKK1 = details: concentration: 1 μM, replicates: in singlicate; n = 1
# [1] = concentration: 1 μM, replicates: in singlicate
# 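Further: KINOMEscan kinase panel screen.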
smiles,measurement,setting,value
O=C(Nc1ccccc1)Nc1cccc(Oc2ccc3nccn3n2)c1,%Inh,BMPR1A,0%
same,%Inh,BMPR1B,0%
same,%Inh,BMPR2,0%
same,%Inh,BMX,0%
same,%Inh,BRAF,24%
same,%Inh,BRK,0%
same,%Inh,BRSK1,0%
same,%Inh,BRSK2,0%
same,%Inh,BTK; [1],0%
same,%Inh,BUB1,0%
same,%Inh,CAMK1B,0%
same,%Inh,CAMK1D,3%
same,%Inh,CAMK1G,0%
same,%Inh,CAMK1,0%
same,%Inh,CAMK2A,0%
same,%Inh,CAMK2B,0%
same,%Inh,CAMK2D,0%
same,%Inh,CAMK2G,3%
same,%Inh,CAMK4,7%
same,%Inh,CAMKK1,0%
Cc1c(Cn2ccn3c(=O)cc(N4CCOCC4)nc23)cccc1C(F)(F)F [GSK2289044],%Inh,BMPR1A,0%
same,%Inh,BMPR1B,0%
same,%Inh,BMPR2,0%
same,%Inh,BMX,38%
same,%Inh,BRAF,0%
same,%Inh,BRK,0%
same,%Inh,BRSK1,0%
same,%Inh,BRSK2,0%
same,%Inh,BTK; [1],0%
same,%Inh,BUB1,0%
same,%Inh,CAMK1B,0%
same,%Inh,CAMK1D,7%
same,%Inh,CAMK1G,13%
same,%Inh,CAMK1,0%
same,%Inh,CAMK2A,83%
same,%Inh,CAMK2B,79%
same,%Inh,CAMK2D,18%
same,%Inh,CAMK2G,32%
same,%Inh,CAMK4,5%
same,%Inh,CAMKK1,9%
Cc1ccc(C(=O)Nc2ccc(Nc3ccnc4cc(-c5ccccn5)ccc34)cc2O)cc1.Cl [GW440146],%Inh,BMPR1A,0%
same,%Inh,BMPR1B,0%
same,%Inh,BMPR2,0%
same,%Inh,BMX,14%
same,%Inh,BRAF,0%
same,%Inh,BRK,29%
same,%Inh,BRSK1,0%
same,%Inh,BRSK2,0%
same,%Inh,BTK; [1],46%
same,%Inh,BUB1,54%
same,%Inh,CAMK1B,13%
same,%Inh,CAMK1D,20%
same,%Inh,CAMK1G,0%
same,%Inh,CAMK1,39%
same,%Inh,CAMK2A,0%
same,%Inh,CAMK2B,0%
same,%Inh,CAMK2D,0%
same,%Inh,CAMK2G,8%
same,%Inh,CAMK4,0%
same,%Inh,CAMKK1,0%
O=c1cc(N2CCOCC2)nc2n(Cc3cccc(Cl)c3Cl)ccn12 [GSK2286295],%Inh,BMPR1A,0%
same,%Inh,BMPR1B,0%
same,%Inh,BMPR2,0%
same,%Inh,BMX,25%
same,%Inh,BRAF,0%
same,%Inh,BRK,8%
same,%Inh,BRSK1,13%
same,%Inh,BRSK2,0%
same,%Inh,BTK; [1],0%
same,%Inh,BUB1,0%
same,%Inh,CAMK1B,8%
same,%Inh,CAMK1D,18%
same,%Inh,CAMK1G,0%
same,%Inh,CAMK1,14%
same,%Inh,CAMK2A,0%
same,%Inh,CAMK2B,0%
same,%Inh,CAMK2D,5%
same,%Inh,CAMK2G,9%
same,%Inh,CAMK4,0%
same,%Inh,CAMKK1,14%
NC(=O)c1nnc2ccccc2c1N,%Inh,BMPR1A,7%
same,%Inh,BMPR1B,10%
same,%Inh,BMPR2,36%
same,%Inh,BMX,90.1%
same,%Inh,BRAF,23%
same,%Inh,BRK,9%
same,%Inh,BRSK1,22%
same,%Inh,BRSK2,0%
same,%Inh,BTK; 1 µM,43%
same,%Inh,BUB1,12%
same,%Inh,CAMK1B,0%
same,%Inh,CAMK1D,13%
same,%Inh,CAMK1G,7%
same,%Inh,CAMK1,14%
same,%Inh,CAMK2A,0%
same,%Inh,CAMK2B,0%
same,%Inh,CAMK2D,7%
same,%Inh,CAMK2G,0%
same,%Inh,CAMK4,0%
same,%Inh,CAMKK1,10%
CC1=C(C(=O)Nc2cc3cn[nH]c3cc2F)C(c2ccc(C(F)(F)F)cc2)CC(=O)N1 (centres unmarked) [GSK429286],%Inh,BMPR1A,0%
same,%Inh,BMPR1B,0%
same,%Inh,BMPR2,6%
same,%Inh,BMX,4%
same,%Inh,BRAF,7%
same,%Inh,BRK,20%
same,%Inh,BRSK1,5%
same,%Inh,BRSK2,0%
same,%Inh,BTK; [1],0%
same,%Inh,BUB1,18%
same,%Inh,CAMK1B,8%
same,%Inh,CAMK1D,7%
same,%Inh,CAMK1G,0%
same,%Inh,CAMK1,0%
same,%Inh,CAMK2A,0%
same,%Inh,CAMK2B,0%
same,%Inh,CAMK2D,0%
same,%Inh,CAMK2G,24%
same,%Inh,CAMK4,0%
same,%Inh,CAMKK1,17%
O=S(=O)(c1ccc(-c2ccnc3[nH]ccc23)cc1)N1CCCC1 [GSK846226],%Inh,BMPR1A,0%
same,%Inh,BMPR1B,0%
same,%Inh,BMPR2,24%
same,%Inh,BMX,10%
same,%Inh,BRAF,0%
same,%Inh,BRK,0%
same,%Inh,BRSK1,0%
same,%Inh,BRSK2,0%
same,%Inh,BTK; [1],0%
same,%Inh,BUB1,0%
same,%Inh,CAMK1B,30%
same,%Inh,CAMK1D,31%
same,%Inh,CAMK1G,33%
same,%Inh,CAMK1,39%
same,%Inh,CAMK2A,47%
same,%Inh,CAMK2B,12%
same,%Inh,CAMK2D,44%
same,%Inh,CAMK2G,34%
same,%Inh,CAMK4,0%
same,%Inh,CAMKK1,2%
COc1ccc(Nc2nccc(NCCNC(=O)Nc3ccccc3F)n2)cc1 [GSK1379901],%Inh,BMPR1A,0%
same,%Inh,BMPR1B,0%
same,%Inh,BMPR2,6%
same,%Inh,BMX,2%
same,%Inh,BRAF,0%
same,%Inh,BRK,36%
same,%Inh,BRSK1,16%
same,%Inh,BRSK2,0%
same,%Inh,BTK; [1],0%
same,%Inh,BUB1,53%
same,%Inh,CAMK1B,35%
same,%Inh,CAMK1D,3%
same,%Inh,CAMK1G,69%
same,%Inh,CAMK1,1%
same,%Inh,CAMK2A,0%
same,%Inh,CAMK2B,0%
same,%Inh,CAMK2D,51%
same,%Inh,CAMK2G,13%
same,%Inh,CAMK4,0%
same,%Inh,CAMKK1,0%
O=C1NC(=O)C(N2CCc3ccccc32)=C1c1ccccc1Cl [SB-373598],%Inh,BMPR1A,0%
same,%Inh,BMPR1B,8%
same,%Inh,BMPR2,100%
same,%Inh,BMX,29%
same,%Inh,BRAF,1%
same,%Inh,BRK,24%
same,%Inh,BRSK1,12%
same,%Inh,BRSK2,9%
same,%Inh,BTK; [1],0%
same,%Inh,BUB1,16%
same,%Inh,CAMK1B,41%
same,%Inh,CAMK1D,65%
same,%Inh,CAMK1G,0%
same,%Inh,CAMK1,67%
same,%Inh,CAMK2A,20%
same,%Inh,CAMK2B,0%
same,%Inh,CAMK2D,18%
same,%Inh,CAMK2G,22%
same,%Inh,CAMK4,10%
same,%Inh,CAMKK1,4%
Cc1cccc(-c2nc(Nc3ccncc3)c3ccccc3n2)n1 [GW855857],%Inh,BMPR1A,0%
same,%Inh,BMPR1B,29%
same,%Inh,BMPR2,0%
same,%Inh,BMX,6%
same,%Inh,BRAF,0%
same,%Inh,BRK,13%
same,%Inh,BRSK1,0%
same,%Inh,BRSK2,11%
same,%Inh,BTK; [1],0%
same,%Inh,BUB1,0%
same,%Inh,CAMK1B,0%
same,%Inh,CAMK1D,3%
same,%Inh,CAMK1G,0%
same,%Inh,CAMK1,0%
same,%Inh,CAMK2A,6%
same,%Inh,CAMK2B,0%
same,%Inh,CAMK2D,7%
same,%Inh,CAMK2G,0%
same,%Inh,CAMK4,47%
same,%Inh,CAMKK1,24%

# — publication PMC5540273 (PLoS ONE, 2017)
